Measurements published in paper PMC7862700, “An all-to-all approach to the identification of sequence-specific readers for epigenetic DNA modifications on cytosine”.

Assays:
Test in all cases: DAPPL (digital affinity profiling via proximity ligation, sequencing); 10 mM Tris-HCl pH 7.5, 50 mM NaCl, 1 mM DTT, 4% glycerol, room temperature, 30 min; GST-TFs on glutathione beads, 16-mer random dsDNA library, 0.1% formaldehyde crosslink after washing; high values mean tight binding
Conditions in all cases: protein: recombinant; tags: N-terminal GST; dsDNA, one strand shown
[1] = biological target: T1, FLI1 (Homo sapiens, UniProt Q01543 1-452)
T1 sequence: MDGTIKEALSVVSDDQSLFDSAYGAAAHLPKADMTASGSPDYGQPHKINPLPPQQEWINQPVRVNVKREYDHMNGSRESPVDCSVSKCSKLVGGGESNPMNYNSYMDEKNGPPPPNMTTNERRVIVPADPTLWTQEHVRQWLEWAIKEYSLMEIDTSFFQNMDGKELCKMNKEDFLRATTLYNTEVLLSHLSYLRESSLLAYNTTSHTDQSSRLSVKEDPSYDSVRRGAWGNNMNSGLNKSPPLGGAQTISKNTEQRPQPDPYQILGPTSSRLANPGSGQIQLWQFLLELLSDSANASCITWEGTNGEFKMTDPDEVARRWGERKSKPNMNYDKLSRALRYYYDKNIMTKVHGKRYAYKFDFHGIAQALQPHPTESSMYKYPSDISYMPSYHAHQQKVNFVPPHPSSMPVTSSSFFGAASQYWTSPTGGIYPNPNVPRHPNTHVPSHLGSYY
In short: (§1)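 Human transcription factors carrying a GST fusion were produced in yeast, bound to glutathione beads, tagged with DNA barcodes and pooled together with a tag-only sample. Each pool was held with 200 nmole of a random double-stranded 16-mer DNA library in Tris/NaCl/DTT/glycerol buffer for 30 min at room temperature, then washed, crosslinked in 0.1% formaldehyde, proximity-ligated with BsaI/T4 ligase (1 h, 37 °C), PCR-amplified and sequenced on an Illumina NextSeq500. Binding signal is the read frequency of each hexamer for a given factor divided by its frequency in the tag-only sample.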

[2] = biological target: T2, ELK1 (Homo sapiens, UniProt P19419 1-428)
T2 sequence: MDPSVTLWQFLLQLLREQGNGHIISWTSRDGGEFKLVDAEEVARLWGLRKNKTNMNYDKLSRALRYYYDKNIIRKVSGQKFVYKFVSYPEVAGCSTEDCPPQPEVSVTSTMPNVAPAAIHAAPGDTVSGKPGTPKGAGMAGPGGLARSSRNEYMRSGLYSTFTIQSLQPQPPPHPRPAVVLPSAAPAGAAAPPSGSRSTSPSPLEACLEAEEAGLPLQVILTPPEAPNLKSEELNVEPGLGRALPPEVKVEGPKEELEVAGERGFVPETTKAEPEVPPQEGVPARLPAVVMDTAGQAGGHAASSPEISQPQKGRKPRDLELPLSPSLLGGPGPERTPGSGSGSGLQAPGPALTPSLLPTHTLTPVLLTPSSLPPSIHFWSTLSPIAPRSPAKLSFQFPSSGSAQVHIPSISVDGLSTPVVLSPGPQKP
In short: as §1

[3] = biological target: T3, GABPA (Homo sapiens, UniProt Q06546 1-454)
T3 sequence: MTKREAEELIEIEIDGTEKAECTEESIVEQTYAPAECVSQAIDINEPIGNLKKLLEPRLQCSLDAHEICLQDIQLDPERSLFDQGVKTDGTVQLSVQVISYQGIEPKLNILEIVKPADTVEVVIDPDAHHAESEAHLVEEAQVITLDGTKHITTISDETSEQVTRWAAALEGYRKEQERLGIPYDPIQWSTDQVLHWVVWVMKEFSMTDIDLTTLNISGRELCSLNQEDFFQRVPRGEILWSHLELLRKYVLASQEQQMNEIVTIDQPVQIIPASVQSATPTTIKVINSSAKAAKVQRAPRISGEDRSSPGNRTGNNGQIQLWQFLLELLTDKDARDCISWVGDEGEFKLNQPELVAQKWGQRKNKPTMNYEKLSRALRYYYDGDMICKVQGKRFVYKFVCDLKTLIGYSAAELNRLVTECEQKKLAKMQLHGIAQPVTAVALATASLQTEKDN
In short: as §1

[4] = biological target: T4, ERG (Homo sapiens, UniProt P11308 1-479)
T4 sequence: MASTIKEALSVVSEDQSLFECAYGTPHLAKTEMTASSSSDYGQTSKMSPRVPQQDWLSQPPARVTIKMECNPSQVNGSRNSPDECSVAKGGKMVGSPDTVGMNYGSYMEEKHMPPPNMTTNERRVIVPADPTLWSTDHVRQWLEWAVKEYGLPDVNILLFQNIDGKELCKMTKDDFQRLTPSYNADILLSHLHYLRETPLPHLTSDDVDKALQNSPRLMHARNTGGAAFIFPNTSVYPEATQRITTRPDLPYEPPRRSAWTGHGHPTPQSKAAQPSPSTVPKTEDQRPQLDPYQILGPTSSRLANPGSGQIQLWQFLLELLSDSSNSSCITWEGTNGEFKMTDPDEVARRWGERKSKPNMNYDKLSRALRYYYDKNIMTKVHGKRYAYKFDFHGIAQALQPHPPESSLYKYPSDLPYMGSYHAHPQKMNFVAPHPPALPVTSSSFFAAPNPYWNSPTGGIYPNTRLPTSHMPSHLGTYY
In short: as §1

[5] = biological target: ELF1 (Homo sapiens, UniProt P32519 1-619)
In short: as §1

[6] = biological target: T5, EHF (Homo sapiens, UniProt Q9NZC4 1-300)
T5 sequence: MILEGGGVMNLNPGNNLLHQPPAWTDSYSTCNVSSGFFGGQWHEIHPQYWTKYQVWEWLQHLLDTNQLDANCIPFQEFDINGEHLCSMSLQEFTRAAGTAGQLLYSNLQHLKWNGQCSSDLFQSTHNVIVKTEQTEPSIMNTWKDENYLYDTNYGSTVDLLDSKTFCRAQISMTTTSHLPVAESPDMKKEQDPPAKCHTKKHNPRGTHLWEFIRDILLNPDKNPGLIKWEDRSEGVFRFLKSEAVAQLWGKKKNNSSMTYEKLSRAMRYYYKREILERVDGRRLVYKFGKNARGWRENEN
In short: as §1

[7] = biological target: SPI1 (Homo sapiens, UniProt P17947 1-270)
In short: as §1

[8] = biological target: SPIB (Homo sapiens, UniProt Q01892 1-262)
In short: as §1

[9] = biological target: T6, ELK3 (Homo sapiens, UniProt P41970 1-407)
T6 sequence: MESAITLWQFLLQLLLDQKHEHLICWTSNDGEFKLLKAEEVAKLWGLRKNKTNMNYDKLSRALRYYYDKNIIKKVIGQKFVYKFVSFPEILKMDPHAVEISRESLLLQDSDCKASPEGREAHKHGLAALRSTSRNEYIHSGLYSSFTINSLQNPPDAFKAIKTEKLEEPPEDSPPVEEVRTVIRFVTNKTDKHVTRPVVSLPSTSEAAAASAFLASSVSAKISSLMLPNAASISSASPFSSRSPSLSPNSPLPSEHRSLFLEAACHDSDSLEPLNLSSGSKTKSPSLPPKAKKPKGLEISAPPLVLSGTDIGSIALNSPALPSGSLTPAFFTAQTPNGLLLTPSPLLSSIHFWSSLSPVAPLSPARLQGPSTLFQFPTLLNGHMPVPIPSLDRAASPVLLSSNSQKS
In short: as §1

Sequence of SPIB (Q01892 whole entry): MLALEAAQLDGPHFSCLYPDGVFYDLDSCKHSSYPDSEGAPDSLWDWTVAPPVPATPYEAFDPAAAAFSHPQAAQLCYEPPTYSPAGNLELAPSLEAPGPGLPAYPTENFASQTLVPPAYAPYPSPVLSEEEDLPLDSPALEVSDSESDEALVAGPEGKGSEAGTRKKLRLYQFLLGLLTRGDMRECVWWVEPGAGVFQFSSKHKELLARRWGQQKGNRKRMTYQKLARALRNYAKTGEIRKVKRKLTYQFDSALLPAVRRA
Sequence of ELF1 (P32519 whole entry): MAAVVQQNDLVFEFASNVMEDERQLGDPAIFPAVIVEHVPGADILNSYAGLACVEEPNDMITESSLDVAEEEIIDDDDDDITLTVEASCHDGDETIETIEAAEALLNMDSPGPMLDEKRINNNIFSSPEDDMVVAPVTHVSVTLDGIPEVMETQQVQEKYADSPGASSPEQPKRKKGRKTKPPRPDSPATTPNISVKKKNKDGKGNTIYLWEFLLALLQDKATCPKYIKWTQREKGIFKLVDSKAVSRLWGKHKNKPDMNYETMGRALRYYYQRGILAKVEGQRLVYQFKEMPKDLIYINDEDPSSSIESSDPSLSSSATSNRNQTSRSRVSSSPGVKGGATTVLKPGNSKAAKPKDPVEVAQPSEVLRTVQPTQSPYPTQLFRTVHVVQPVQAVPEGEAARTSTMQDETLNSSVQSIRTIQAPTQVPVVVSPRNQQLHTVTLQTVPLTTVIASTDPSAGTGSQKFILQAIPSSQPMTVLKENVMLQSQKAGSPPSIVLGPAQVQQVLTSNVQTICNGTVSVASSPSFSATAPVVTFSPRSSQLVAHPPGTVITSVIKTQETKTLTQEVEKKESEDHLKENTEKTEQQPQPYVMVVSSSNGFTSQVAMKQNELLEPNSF

Sequence | binding signal [1] | binding signal [2] | binding signal [3] | binding signal [4] | binding signal [5] | binding signal [6] | binding signal [7] | binding signal [8] | binding signal [9]
AACGTC | 1.07 fold enrichment (6-mer frequency, TF over GST control) | 1.09 fold enrichment (6-mer frequency, TF over GST control) | 1.1 fold enrichment (6-mer frequency, TF over GST control) | 1.07 fold enrichment (6-mer frequency, TF over GST control) | 1.05 fold enrichment (6-mer frequency, TF over GST control) | 1.12 fold enrichment (6-mer frequency, TF over GST control) | 1.02 fold enrichment (6-mer frequency, TF over GST control) | 1.13 fold enrichment (6-mer frequency, TF over GST control) | 1.24 fold enrichment (6-mer frequency, TF over GST control)
ATCCAA | 1.15 fold enrichment (6-mer frequency, TF over GST control) | 1.19 fold enrichment (6-mer frequency, TF over GST control) | 1.18 fold enrichment (6-mer frequency, TF over GST control) | 1.09 fold enrichment (6-mer frequency, TF over GST control) | 1.2 fold enrichment (6-mer frequency, TF over GST control) | 1.1 fold enrichment (6-mer frequency, TF over GST control) | 1.11 fold enrichment (6-mer frequency, TF over GST control) | 1.22 fold enrichment (6-mer frequency, TF over GST control) | 1.14 fold enrichment (6-mer frequency, TF over GST control)
CGTCCT | 1.28 fold enrichment (6-mer frequency, TF over GST control) | 1.44 fold enrichment (6-mer frequency, TF over GST control) | 1.32 fold enrichment (6-mer frequency, TF over GST control) | 1.41 fold enrichment (6-mer frequency, TF over GST control) | 1.3 fold enrichment (6-mer frequency, TF over GST control) | 1.37 fold enrichment (6-mer frequency, TF over GST control) | 1.42 fold enrichment (6-mer frequency, TF over GST control) | 1.38 fold enrichment (6-mer frequency, TF over GST control) | 1.47 fold enrichment (6-mer frequency, TF over GST control)
TGGTAG | 1.1 fold enrichment (6-mer frequency, TF over GST control) | 1.02 fold enrichment (6-mer frequency, TF over GST control) | 1.08 fold enrichment (6-mer frequency, TF over GST control) | 1 fold enrichment (6-mer frequency, TF over GST control) | 1.05 fold enrichment (6-mer frequency, TF over GST control) | 1.11 fold enrichment (6-mer frequency, TF over GST control) | 1.03 fold enrichment (6-mer frequency, TF over GST control) | 1.15 fold enrichment (6-mer frequency, TF over GST control) | 1.11 fold enrichment (6-mer frequency, TF over GST control)
GGAAAC | 1.2 fold enrichment (6-mer frequency, TF over GST control) | 1.35 fold enrichment (6-mer frequency, TF over GST control) | 1.25 fold enrichment (6-mer frequency, TF over GST control) | 1.57 fold enrichment (6-mer frequency, TF over GST control) | 1.22 fold enrichment (6-mer frequency, TF over GST control) | 1.47 fold enrichment (6-mer frequency, TF over GST control) | 1.25 fold enrichment (6-mer frequency, TF over GST control) | 1.39 fold enrichment (6-mer frequency, TF over GST control) | 1.43 fold enrichment (6-mer frequency, TF over GST control)
CATATC | 1.25 fold enrichment (6-mer frequency, TF over GST control) | 1.39 fold enrichment (6-mer frequency, TF over GST control) | 1.26 fold enrichment (6-mer frequency, TF over GST control) | 1.37 fold enrichment (6-mer frequency, TF over GST control) | 1.32 fold enrichment (6-mer frequency, TF over GST control) | 1.36 fold enrichment (6-mer frequency, TF over GST control) | 1.3 fold enrichment (6-mer frequency, TF over GST control) | 1.32 fold enrichment (6-mer frequency, TF over GST control) | 1.34 fold enrichment (6-mer frequency, TF over GST control)
TTTTTA | 1.23 fold enrichment (6-mer frequency, TF over GST control) | 1.2 fold enrichment (6-mer frequency, TF over GST control) | 1.23 fold enrichment (6-mer frequency, TF over GST control) | 1.25 fold enrichment (6-mer frequency, TF over GST control) | 1.35 fold enrichment (6-mer frequency, TF over GST control) | 1.37 fold enrichment (6-mer frequency, TF over GST control) | 1.47 fold enrichment (6-mer frequency, TF over GST control) | 1.37 fold enrichment (6-mer frequency, TF over GST control) | 1.3 fold enrichment (6-mer frequency, TF over GST control)
